MARV entry inh: blocks Marburg virus binding to or entry into cells | Marburg virus pseudotyped entry inhibition, cell reporter | AID 540276 | Potency, µM (series often up to 37.8 µM), actives largely listed as inhibitors | hit rate 1.8% among 300,000; calls by dose curve; tested in HEK293 cells
HCV inhibitor: HCV inhibition. Potency, µM (doses to about 41.8 µM), hits mostly inhibitors. hit rate 3.4% among 340,000. Huh7.5.1 HCVcc-Cre infection, luciferase reporter, 44 h
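A cell-based infection assay in which seeded cells (1,000 per well) receive test compound after 4 h, are inoculated with HCVcc-Cre at approximately 0.5 moi, and are incubated 44 h before luminescence detection.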
LASV entry inh: inhibitors of Lassa virus binding or cell entry. Potency, µM (titrated, usually from 37.9 µM), most hits filed as inhibitors. hit rate 1.2% among 300,000. AID 540256. Lassa virus pseudotype entry inhibition, cell reporter; calls by dose curve; tested in HEK293 cells; further: nearly all actives have a fitted effect of over 50% in size
Pf growth 96h: P. falciparum growth inhibition at 96 hour, primary screen for plastid delayed-death inhibitors; hit rate 6.9% among 320,000; P. falciparum luciferase reporter growth, 96 h; AID 504834; Potency, µM (series often up to 28.7 µM), most hits filed as inhibitors
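Luminescence readout: decreased luciferase signal marks inhibited growth of reporter-expressing P. falciparum in infected red cells (2% hematocrit, 0.05% parasitemia final), exposed to compound two generations (96 h, 37 C, 5% CO2).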
HCMV antiviral: blocks human cytomegalovirus replication. hit rate 4.5% among 410,000. AID 1259415. activity change, negative = inhibition, % at 57.5 µM. HFF cells, HCMV-luciferase reporter, 72 h; hits give low values; in the data active means activity change below about -60%; inconclusive means no clear call, values can overlap the other calls; inactive means above about -39%
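Screen run at 2 compound doses on HFFs infected with reporter HCMV, MOI 1 PFU/cell. Luciferase activity from cell lysates at 72 h post infection gave inhibition relative to buffer-only and Salinomycin wells.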
Pf growth 48h: inhibits P. falciparum growth in the first generation, 48 h; P. falciparum luciferase growth in erythrocytes, 48 h; Potency, µM (top dose mostly 28.7 µM), actives largely listed as inhibitors; hit rate 5.9% among 310,000; AID 504832
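Here the parasites carry a stable luciferase gene and grow inside erythrocytes in Albumax-based RPMI medium with compound for one erythrocytic cycle. Activity is scored as loss of luminescent signal.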
Hits are given with their value; - = inactive; ? = inconclusive; . = not tested or not shown; [ ] = remark or other dose. Sampled rows, rich in hits. Any-hit rate of the full collection: about 14%. Unless noted, the call rests on the fitted dose curve; in most records, active means well fitted inhibition curve with a large enough effect; inconclusive means small, poorly fitted or top-dose-only effect, or another doubt; inactive means no such curve, though single readings can be large or run the other way.

SMILES | MARV entry inh | HCV inhibitor | LASV entry inh | Pf growth 96h | HCMV antiviral | Pf growth 48h
Cc1ccc(S(=O)(=O)N2CCCCC2)cc1C(=O)N1C(C)CCCC1C (stereo not drawn) | ? | - | - | . | - | .
COc1ccc2c(c1)CCc1c(C(=O)Nc3c(C)nn(Cc4ccccc4Cl)c3C)noc1-2 | ? | . | - | . | ? | .
O=C(Nc1ccc(S(=O)(=O)N2CCOCC2)cc1)c1ccccc1 | ? | ? | ? | - | . | -
CC(C(=O)Nc1cccc([N+](=O)[O-])c1)N1CCN(C/C=C/c2ccccc2)CC1 (stereo not drawn) | ? | ? | - | 13.1µM | - | ?
Oc1cccc(Nc2cc(-c3ccccc3)ncn2)c1 | - | . | - | . | - | .
O=C(Nc1cccc(F)c1)N1CCCCCC1 | . | - | . | - | ? | -
Cc1nc2sccn2c(=O)c1S(=O)(=O)N1CCN(c2cccc(C(F)(F)F)c2)CC1 | - | - | - | 10µM | ? | ?
Cc1ccc(-n2c(=O)c3oc4ccccc4c3n(CC(=O)Nc3ccccc3)c2=O)cc1C | . | . | ? | . | -66.5 | .
Cc1cccc(/C=c2\s/c(=C\C(=O)C(C)(C)C)[nH]c2=O)c1 | - | ? | ? | 2.08µM | - | ?
Cc1cc(C(F)(F)F)nc(Nc2nc(C)c3ccccc3n2)n1 | - | - | - | . | - | -
O=C(c1cccs1)c1cn(CCOc2ccccc2Cl)c2ccccc12 | - | . | - | . | - | .
COc1cc(C(=O)OCc2ccc(C)cc2)cc(NC(=O)c2cccs2)c1OC | - | ? | - | 10µM | - | 8.3µM
COc1ccc2c(c1)OC[C@H]1[C@H]2N2C(=O)CN(Cc3ccc(Cl)cc3)C(=O)[C@@]2(C)[C@H]1c1ccccc1 | . | 11.2µM | . | ? | - | 2.94µM
CCN(C(=O)Cn1c(=O)n(Cc2ccc3c(c2)OCO3)c(=O)c2ccc(C(=O)NC3CCCCC3)cc21)c1cccc(C)c1 | ? | . | - | . | - | .
Cc1ccnc(NC(=O)CS(=O)(=O)Cc2ccccc2)c1 | - | - | - | . | -99.3 | -
COc1ccc(C(=O)N/N=C/C(Br)=C/c2ccccc2)cc1 | - | ? | - | - | -65 | ?
CC(Oc1ccc(Cl)cc1Cl)C(=O)Nc1ccc(N2CCN(C)CC2)cc1 (stereo not drawn) | 11.6µM | ? | ? | - | - | 13.1µM
CN1CCN(C(=O)CCN2C(=O)/C(=C\c3ccccc3F)SC2=S)CC1 | . | ? | . | 12µM | - | ?
Cc1cc(NC(=O)c2ccc(C)s2)n(-c2nc3ccccc3[nH]2)n1 | - | ? | - | ? | -74.3 | -
COc1cccc([C@H]2Oc3ccc(OC)cc3/C(=N\O[C@H](C)c3cn([C@H](CO)Cc4ccccc4)nn3)[C@@H]2O)c1 | - | . | . | . | . | .
S=c1[nH]nc(COc2ccccc2)n1/N=C/C(Cl)=C/c1ccccc1 | - | - | 18.3µM | - | - | ?
CCOC(=O)N1CCN(Cc2nc3c(c(=O)n(C)c(=O)n3C)n2Cc2cccc3ccccc23)CC1 | - | - | - | 8.3µM | - | 12µM
CCOC(=O)[C@]12CCC=C1N(Cc1cccc3ccccc13)C(=O)[C@H](CC(=O)NCc1ccc(OC)c(OC)c1)C2 | . | . | . | . | -65 | .
CC(C)(C)NC[C@H](O)c1ccc(O)c(CO)c1 | - | . | . | . | . | .
Cc1cc(C(=O)NC2CCCc3c2cnn3-c2cccc(C)c2C)no1 (stereo not drawn) | ? | 11µM | ? | ? | -97 | -
Cc1c(N=C2C=CC(=O)c3ccccc32)c(=O)n(-c2ccccc2)n1C | ? | - | - | 15µM | - | ?
COc1ccc(NS(=O)(=O)c2cc(C(=O)N3CCN(C/C=C/c4ccccc4)CC3)ccc2C)cc1 | ? | ? | ? | ? | - | 11.7µM

Screens (PubChem)
